Experimental data as given in PubChem BioAssay (NCI).
This is part of a sample that, as a whole, favours compounds with a hit. Of some 83,000 tested, about 20% had one in any assay.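 Assay: single dose, 48 h. Readout: percent growth (0 = no net growth; negative = cell death). Active: <10.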 Unmarked numbers belong to inactive results. The source made the active and inactive calls.

What follows are compounds tested on OVCAR-4 ovarian (assay: NCI-60 one-dose screen, 48 h (100 = growth as untreated, 0 = no growth, -100 = all killed)). Conditions: 10 µM.

Row | Compound | growth
1 | O=C(O)c1ccc(-n2cc(CNc3ccc(Cl)cc3)c(-c3ccccc3)n2)cc1 | 88.3%
2 | Cc1ccc(C(=O)C2C(=O)C3CCC2C3)cc1 (stereo not given) | 102%
3 | COc1cc2c(Nc3ccc(S(N)(=O)=O)cc3)ncnc2c(OC)c1OC | 102%
4 | CN1CCN(CC(=O)Nc2cccc(-n3cc(-c4ccncc4)c(-c4ccc(Cl)c(O)c4)n3)c2)CC1 | 59.8%
5 | O=[N+]([O-])c1cccc(/C=N/NC(=S)NC23CC4CC(CC(C4)C2)C3)c1 | 39.5%
6 | CN1CCN(c2cc3c(cc2F)c(=O)c(C(=O)O)cn3-c2ccc(F)cc2)CC1 | 102%
7 | O=C(CN1CCN(C(=O)c2ccccc2)CC1)Nc1ccccc1SCc1ccccc1 | 77.2%
8 | Clc1ccc2c(c1)C(N1CCNCC1)=Nc1ccccc1O2 | 41.1%
9 | CCOC(=O)c1cc(C(=O)c2cc(OC)c(OC)c(OC)c2)n2ncc3ccccc3c12 | 83.8%
10 | CC(=O)C1CCC2C3CC=C4CC(SC(=N)N)CCC4(C)C3CCC12C (stereo not given) | 50.1%
11 | COc1cc2c(Nc3ccc(-c4ccc(N)cc4)cc3)ncnc2c(OC)c1OC | 51.4%
12 | C#C[C@]1(O)CCC2C3CCc4cc(OC5CCCC5)ccc4C3CC[C@@]21C (stereo not given in full) | 92.9%
13 | Cc1cc(SC#N)cc(C(C)(C)C)c1O | 96.1%
14 | Cc1cc(CCNC=O)c(C)c2c1sc1ccccc12 | 85%
15 | CO[C@H]1CC(O[C@@H]2/C(C)=C/C[C@@H]3C[C@@H](C[C@]4(C=C[C@H](C)[C@@H](C5CCCCC5)O4)O3)OC(=O)[C@@H]3C=C(C)[C@@H](O)[C@H]4OC/C(=C\C=C\[C@@H]2C)[C@]43O)O[C@@H](C)C1O[C@H]1C[C@H](OC)[C@@H](O)[C@H](C)O1 (stereo not given in full) | -46.8% (active)
16 | CCN(CC)c1ccc(/C=C2\SC(=O)C(Nc3nnc(-c4cccnc4SCc4ccccc4)o3)C2=O)cc1 (stereo not given) | 38.6%
17 | O=C(N/N=C/c1ccc([N+](=O)[O-])cc1)c1ccccc1Nc1cccc(C(F)(F)F)c1 | 98.2%
18 | CC(=O)[C@H]1CC[C@]2(C)[C@@H]1CC[C@@H]1[C@@]3(C)CC(CCC#N)(CCC#N)C(=O)C(C)(C)[C@@H]3CC[C@]12C | 87.2%
19 | Cc1cc(CSc2ccccc2C(=O)N2CC=C(c3ccccc3)CC2)on1 | 89.2%
20 | N#Cc1ccc(C(=O)CSc2nccc(Nc3ccc(C(=O)O)cc3)n2)cc1 | 115%

Row | Compound | growth
21 | COc1ccc2nc3cc(Cl)ccc3c(Nc3cc(CN4CCCC4)c(O)c(CN4CCCC4)c3)c2n1 | -16.3% (active)
22 | O=C(N/N=C/c1ccc(Cl)cc1)c1ccc(Cc2n[nH]c(=O)c3cccnc23)cc1 | 106%
23 | O=S(=O)(Oc1ccc(-c2ccc3sccc3c2)cc1)c1ccc(F)cc1 | 100%
24 | CNC(=O)c1c(I)c(NC(C)=O)c(I)c(C(=O)O)c1I | 111%
25 | C/C(=N\O)c1ccc(NC(=O)CSc2nnc(-c3ccccc3)n2-c2ccccc2)cc1 | 87.3%
26 | COc1ccc(/C=C2/SC(=S)NC2=O)c(OC)c1OC | 87.7%
27 | C[C@]12CC[C@@H]3c4ccc(O)cc4CC[C@H]3[C@@H]1CC[C@@H]2NS(=O)(=O)c1ccc(C(F)(F)F)cc1 | 49.1%
28 | NS(=O)(=O)c1ccc(Br)cc1 | 104%
29 | CNS(=O)(=O)Oc1ccc(-c2ccc3occc3c2)cc1 | 98.4%
30 | COc1cc(-c2nn(-c3cccc(NC(=O)CCN4CCN(c5ccccc5)CC4)c3)cc2-c2ccncc2)ccc1Cl | 34%
31 | CCN(CC)CC(=O)N(CC)c1ccc(C)c(Cl)c1 | 107%
32 | Cc1cccc(N=Cc2ccccc2O)c1C | 104%
33 | CCCCC1(O)CCCCC1 | 115%
34 | COc1ccc(/C=C2\CCCC3=C2N=C2SC(C)=CN2C3c2ccc(OC)cc2)cc1 (stereo not given) | 97%
35 | c1ccc(CSc2ncccc2-c2nnc(SCCN3CCOCC3)o2)cc1 | 106%
36 | C/C=C/C1=CN2C(=O)c3cc(OC4OC(C)C(NC)C(C)(O)C4O)c(C)c(O)c3N=C[C@@H]2C1 (stereo not given in full) | 6.69% (active)
37 | C[C@]12CC[C@@H]3c4ccc(OS(=O)(=O)O)cc4CC[C@H]3[C@@H]1CC[C@@H]2NS(=O)(=O)c1ccc(-c2ccccc2)cc1 | 66.9%
38 | COc1ccc(/C(C#N)=C/c2ccccc2OC)cc1 | 89.9%
39 | COc1ccc(Cc2cnc(N)nc2N)cc1OC | 106%
40 | Cc1cc(CC(C)CC(C)(C)C)n(O)c(=O)c1 (stereo not given) (tested in a mixture with another compound) | 22.4%

What follows are compounds tested on SK-OV-3 ovarian in the same assay as above. Conditions: 10 µM.

Row | Compound | growth
41 | O=C(O)c1ccc(-n2cc(CNc3ccc(Cl)cc3)c(-c3ccccc3)n2)cc1 | 107%
42 | Cc1ccc(C(=O)C2C(=O)C3CCC2C3)cc1 (stereo not given) | 107%
43 | COc1cc2c(Nc3ccc(S(N)(=O)=O)cc3)ncnc2c(OC)c1OC | 75.5%
44 | CN1CCN(CC(=O)Nc2cccc(-n3cc(-c4ccncc4)c(-c4ccc(Cl)c(O)c4)n3)c2)CC1 | 55.9%
45 | O=[N+]([O-])c1cccc(/C=N/NC(=S)NC23CC4CC(CC(C4)C2)C3)c1 | 62.4%
46 | CN1CCN(c2cc3c(cc2F)c(=O)c(C(=O)O)cn3-c2ccc(F)cc2)CC1 | 109%
47 | O=C(CN1CCN(C(=O)c2ccccc2)CC1)Nc1ccccc1SCc1ccccc1 | 89.5%
48 | Clc1ccc2c(c1)C(N1CCNCC1)=Nc1ccccc1O2 | 67%
49 | CCOC(=O)c1cc(C(=O)c2cc(OC)c(OC)c(OC)c2)n2ncc3ccccc3c12 | 83.4%
50 | CC(=O)C1CCC2C3CC=C4CC(SC(=N)N)CCC4(C)C3CCC12C (stereo not given) | 75%
51 | COc1cc2c(Nc3ccc(-c4ccc(N)cc4)cc3)ncnc2c(OC)c1OC | 36.1%
52 | C#C[C@]1(O)CCC2C3CCc4cc(OC5CCCC5)ccc4C3CC[C@@]21C (stereo not given in full) | 100%
53 | Cc1cc(SC#N)cc(C(C)(C)C)c1O | 93.1%
54 | Cc1cc(CCNC=O)c(C)c2c1sc1ccccc12 | 104%
55 | CO[C@H]1CC(O[C@@H]2/C(C)=C/C[C@@H]3C[C@@H](C[C@]4(C=C[C@H](C)[C@@H](C5CCCCC5)O4)O3)OC(=O)[C@@H]3C=C(C)[C@@H](O)[C@H]4OC/C(=C\C=C\[C@@H]2C)[C@]43O)O[C@@H](C)C1O[C@H]1C[C@H](OC)[C@@H](O)[C@H](C)O1 (stereo not given in full) | -84.1% (active)
56 | CCN(CC)c1ccc(/C=C2\SC(=O)C(Nc3nnc(-c4cccnc4SCc4ccccc4)o3)C2=O)cc1 (stereo not given) | 15.6%
57 | O=C(N/N=C/c1ccc([N+](=O)[O-])cc1)c1ccccc1Nc1cccc(C(F)(F)F)c1 | 103%
58 | CC(=O)[C@H]1CC[C@]2(C)[C@@H]1CC[C@@H]1[C@@]3(C)CC(CCC#N)(CCC#N)C(=O)C(C)(C)[C@@H]3CC[C@]12C | 103%
59 | Cc1cc(CSc2ccccc2C(=O)N2CC=C(c3ccccc3)CC2)on1 | 107%
60 | N#Cc1ccc(C(=O)CSc2nccc(Nc3ccc(C(=O)O)cc3)n2)cc1 | 106%

Row | Compound | growth
61 | COc1ccc2nc3cc(Cl)ccc3c(Nc3cc(CN4CCCC4)c(O)c(CN4CCCC4)c3)c2n1 | 29.8%
62 | O=C(N/N=C/c1ccc(Cl)cc1)c1ccc(Cc2n[nH]c(=O)c3cccnc23)cc1 | 103%
63 | O=S(=O)(Oc1ccc(-c2ccc3sccc3c2)cc1)c1ccc(F)cc1 | 107%
64 | CNC(=O)c1c(I)c(NC(C)=O)c(I)c(C(=O)O)c1I | 104%
65 | C/C(=N\O)c1ccc(NC(=O)CSc2nnc(-c3ccccc3)n2-c2ccccc2)cc1 | 39.3%
66 | COc1ccc(/C=C2/SC(=S)NC2=O)c(OC)c1OC | 91.1%
67 | C[C@]12CC[C@@H]3c4ccc(O)cc4CC[C@H]3[C@@H]1CC[C@@H]2NS(=O)(=O)c1ccc(C(F)(F)F)cc1 | 86.6%
68 | NS(=O)(=O)c1ccc(Br)cc1 | 80.8%
69 | CNS(=O)(=O)Oc1ccc(-c2ccc3occc3c2)cc1 | 111%
70 | COc1cc(-c2nn(-c3cccc(NC(=O)CCN4CCN(c5ccccc5)CC4)c3)cc2-c2ccncc2)ccc1Cl | 26.7%
71 | CCN(CC)CC(=O)N(CC)c1ccc(C)c(Cl)c1 | 93.1%
72 | Cc1cccc(N=Cc2ccccc2O)c1C | 108%
73 | CCCCC1(O)CCCCC1 | 112%
74 | COc1ccc(/C=C2\CCCC3=C2N=C2SC(C)=CN2C3c2ccc(OC)cc2)cc1 (stereo not given) | 101%
75 | c1ccc(CSc2ncccc2-c2nnc(SCCN3CCOCC3)o2)cc1 | 109%
76 | C/C=C/C1=CN2C(=O)c3cc(OC4OC(C)C(NC)C(C)(O)C4O)c(C)c(O)c3N=C[C@@H]2C1 (stereo not given in full) | 1.76% (active)
77 | C[C@]12CC[C@@H]3c4ccc(OS(=O)(=O)O)cc4CC[C@H]3[C@@H]1CC[C@@H]2NS(=O)(=O)c1ccc(-c2ccccc2)cc1 | 91.6%
78 | COc1ccc(/C(C#N)=C/c2ccccc2OC)cc1 | 33.2%
79 | COc1ccc(Cc2cnc(N)nc2N)cc1OC | 96%
80 | Cc1cc(CC(C)CC(C)(C)C)n(O)c(=O)c1 (stereo not given) (tested in a mixture with another compound) | 57.6%
